An excerpt weighted towards active compounds, which were near 3.8% of everything screened.
Hsp70 act: transcriptional activators of Hsp70 | HeLa Hsp70 promoter luciferase reporter, luminescence; scaled: vehicle 0, proteasome-inhibitor control 100% | activation, % at 10 µM | hit rate 0.04% among 200,000;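 active = activation above the mean across all tested compounds plus 3 SD, cutoff set per campaign, cut at about 5.5% in these data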;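 also: 100% = MG132 at 30 µM as the positive control and 0% = DMSO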
HSF-1 act: increases HSF-1 driven luciferase reporter signal; activation, % at 9 µM; hit rate 1.7% among 300,000; NIH3T3-HGL HSF-1 luciferase reporter, MG132, 8 h; 100% = twice DMSO control signal;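 active = mean replicate activation of at least 50% with a set share of replicates each reaching 50%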;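 also: 0% = median of the neutral control wells and 100% = twice that signal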
HSF1 inh: HSF1 inhibition. NIH3T3-HGL HSE-luciferase, MG132-induced, luminescence 8 h; stronger effect = lower value. activity change, negative = inhibition, % at 7.5 µM (by protocol). hit rate 0.77% among 300,000;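 active = more than half of replicate wells show activity change below -50%, luminescence cut by over half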;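 also: luciferase reports HSF-1 transcriptional activity via heat shock element; 0% = median of DMSO wells and -100% = zero luminescence signal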
HSP90 inh: blocks HSP90-mediated luciferase refolding in reticulocyte lysate; Rabbit reticulocyte lysate, luciferase refolding luminescence, 3 h; inhibition, % at 5.6 µM; hit rate 0.91% among 290,000; AID 1789;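 active = inhibition above the screen-wide mean plus 3 SD, computed separately per campaign, cut at about 16% in these data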;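 also: 0% = DMSO wells and 100% = 60 µM geldanamycin wells; inhibitors lower the luminescence because luciferase stays unfolded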
p-CIP stab down: p/CIP protein destabilization | hit rate 0.01% among 290,000 | AID 1984 | Q05BA5 | F442A p/CIP-EGFP cells, EGFP fluorescence, 16 h | decrease of EGFP signal, % at 10 µM;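 active = EGFP signal decrease of at least 30% at 10 µM or well 3 SD below plate mean, unless failing retest; inactive = the rest, including hits failing retest or dose response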
Target sequence (Q05BA5 1-1403): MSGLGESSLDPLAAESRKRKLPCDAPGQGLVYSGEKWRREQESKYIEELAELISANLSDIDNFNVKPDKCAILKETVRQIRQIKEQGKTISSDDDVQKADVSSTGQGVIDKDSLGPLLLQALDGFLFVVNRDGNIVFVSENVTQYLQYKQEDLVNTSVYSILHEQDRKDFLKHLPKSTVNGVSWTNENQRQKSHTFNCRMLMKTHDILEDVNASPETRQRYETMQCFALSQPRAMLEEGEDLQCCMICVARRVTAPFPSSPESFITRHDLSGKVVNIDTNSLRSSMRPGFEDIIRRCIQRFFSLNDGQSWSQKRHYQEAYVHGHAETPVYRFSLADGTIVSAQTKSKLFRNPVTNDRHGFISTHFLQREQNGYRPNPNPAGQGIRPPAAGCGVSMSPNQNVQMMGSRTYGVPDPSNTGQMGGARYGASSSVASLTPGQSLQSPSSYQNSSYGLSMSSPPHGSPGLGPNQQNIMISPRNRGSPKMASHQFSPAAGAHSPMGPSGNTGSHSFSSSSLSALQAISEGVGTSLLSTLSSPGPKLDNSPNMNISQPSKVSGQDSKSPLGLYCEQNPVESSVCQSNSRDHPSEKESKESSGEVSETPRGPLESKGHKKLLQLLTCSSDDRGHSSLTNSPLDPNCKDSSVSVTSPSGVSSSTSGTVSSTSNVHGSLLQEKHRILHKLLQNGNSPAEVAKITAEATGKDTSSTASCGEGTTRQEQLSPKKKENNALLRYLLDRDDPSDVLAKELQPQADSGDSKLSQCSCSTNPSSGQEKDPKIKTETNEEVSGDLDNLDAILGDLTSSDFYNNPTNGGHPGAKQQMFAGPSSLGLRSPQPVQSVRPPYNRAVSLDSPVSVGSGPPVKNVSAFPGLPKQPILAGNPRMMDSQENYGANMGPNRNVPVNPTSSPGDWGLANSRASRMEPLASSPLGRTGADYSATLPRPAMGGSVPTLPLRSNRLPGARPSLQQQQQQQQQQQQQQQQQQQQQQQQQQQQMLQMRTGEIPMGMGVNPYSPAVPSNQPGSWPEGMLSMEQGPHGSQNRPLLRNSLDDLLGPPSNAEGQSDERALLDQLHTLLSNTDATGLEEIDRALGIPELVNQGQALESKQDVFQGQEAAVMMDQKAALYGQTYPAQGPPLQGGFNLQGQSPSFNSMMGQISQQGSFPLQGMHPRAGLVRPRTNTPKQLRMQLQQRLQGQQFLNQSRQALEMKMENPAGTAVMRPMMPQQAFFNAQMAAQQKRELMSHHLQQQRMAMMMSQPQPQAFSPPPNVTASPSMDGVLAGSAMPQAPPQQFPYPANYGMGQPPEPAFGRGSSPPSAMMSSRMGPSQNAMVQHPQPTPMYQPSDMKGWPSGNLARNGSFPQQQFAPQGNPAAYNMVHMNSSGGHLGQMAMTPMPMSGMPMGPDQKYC
NALP1 yeast inh: NALP1 inhibition. S. cerevisiae NALP1/ASC/caspase-1 growth, X-gal OD620, 72 h. inhibition, % at 10 µM. hit rate 0.61% among 280,000; in the data active = inhibition mostly above about 24%, no sharp cut-off; inactive = mostly below about 32%
Starred values were filed as active, the others as inactive; · = no result shown.

SMILES	Hsp70 act	HSF-1 act	HSF1 inh	HSP90 inh	p-CIP stab down	NALP1 yeast inh
O=C(NCC(=O)N(c1cccc(F)c1)C(C(=O)NC1CCCC1)c1ccncc1)c1ccco1 (configuration not stated)	·	54*	40	8	-5	1
Cc1cc(=O)oc2cc(OCC#N)ccc12	0	-66	-56*	-4	-5	35
COC(=O)c1ccc(CSc2ncnc3ccccc23)o1	0	31	19	1	-1	-34
OCCC1CN(Cc2cccn2-c2nccs2)CCN1C1CCCCC1 (configuration not stated)	1	-10	-2	2	-3	25*
Nn1c(SCc2cccc3ccccc23)nnc1-c1ccco1	0	28	4	-1	4	-13
CCN(CC(=O)NCc1cccs1)C(=O)c1ccc(NS(=O)(=O)c2ccc(F)cc2)cc1	·	5	3	·	·	·
Cc1ccc(NC(=O)c2ccccc2)cc1	0	25	23	-6	-6	-3
CCCN(CCC)Cc1cc2ccccc2c2c1COC2	0	9	-4	8	-2	-6
Cc1ccccc1Oc1nc2ccccn2c(=O)c1/C=C(\C#N)C(=O)Nc1c(C)n(C)n(-c2ccccc2)c1=O	0	5	6	-1	-6	19
COc1ccc(C2=NOC(COc3ccc4c(C)cc(=O)oc4c3)C2)c(OC)c1 (configuration not stated)	·	-1	-10	4	0	·
O=C(Nc1ccccc1)c1ccc2nc(-c3ccco3)c(-c3ccco3)nc2c1	1	56*	22	3	-12	19
CCOC(=O)c1nnc(-c2cccs2)nc1Oc1ccccc1C(=O)OC	-1	-20	-1	2	-20	3
CC(C)CC(=O)/C(=C\c1ccc(Cl)cc1Cl)n1cncn1	0	13	-1	0	-15	112*
Cc1cc(C)n(Cc2ccc(NC(=O)c3nn(C)cc3[N+](=O)[O-])cc2)n1	0	131*	69	1	-14	-2
COc1ccc(-n2c(=S)[nH]c3cc(C(=O)NCc4ccccc4)ccc3c2=O)c(OC)c1	·	3	0	4	-19	-13
Cc1ccc2cc(CN(Cc3nnnn3Cc3ccco3)CC3CCCO3)c(=O)[nH]c2c1C (configuration not stated)	0	2	-12	2	-25	·
COc1cccc(CNc2nc3ccccc3n2C(C)C)c1O	·	182*	153	-2	6	20
Cc1ccc(CNC(=O)CCS(=O)(=O)c2ccc(Br)s2)cc1	0	-1	1	-1	-6	43*
CC1SC(c2ccc(Cl)cc2)NC1=O (configuration not stated)	0	68*	24	-3	-1	33
CC(NC(=O)/C(=C/c1ccc(OC(F)F)cc1)c1ccccc1)c1ccccc1 (configuration not stated)	0	12	-5	3	-1	35
Brc1ccc(N=C/C=C/C=C/Nc2ccc(Br)cc2)cc1	0	·	·	2	-7	-9
c1ccc(CSc2nnc(-c3cccs3)o2)cc1	0	11	15	0	-15	25
COc1ccc(OCCCCn2c(CO)nc3ccccc32)cc1	·	-65	-54*	1	-71	-23
c1ccc(C2CCC3(CC2)Oc2ccccc2C2CC(c4cccnc4)=NN23)cc1 (configuration not stated)	0	-4	4	-7	-7	32
O=C(Nc1nc2c(s1)CCc1ccccc1-2)c1cccs1	0	57*	48	0	4	1
COc1n[nH]c(C(=O)NCc2ccccc2)c1[N+](=O)[O-]	0	·	·	-1	-34	-1
CCC(c1nnnn1CCc1ccccc1)N(Cc1ccco1)Cc1cc2cc(C)cc(C)c2[nH]c1=O (configuration not stated)	0	58*	27	3	2	-2
